The source made the active and inactive calls. The calls were made as follows, unless noted: active = hit-call score of the fitted dose curve at least 0.9, where 1 is the maximum; inactive = score below 0.9.
Assay: IUF_NPC2-5_cytotoxicity_120hr: Cytotoxicity Assessment at 120 hours in the Leibniz Research Institute for Environmental Medicine (IUF) Neural Progenitor Cell Migration and Differentiation Assay (NPC2-5) (AID 2284307; active = hit-call score of the fitted dose curve at least 0.9, where 1 is the maximum;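 as to AC50: LDH released into supernatant as membrane damage marker via resorufin fluorescence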)
Procedure, shortened: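 Fluorescence (RFU) from LDH-driven resazurin reduction in medium supernatants measured loss of membrane integrity after 120 h of compound exposure of differentiating primary human neural progenitor spheres on an extracellular matrix.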

| SMILES | AC50 | outcome |
| --- | --- | --- |
| BrC1CC(Br)CC(Br)CC(Br)CC(Br)CC(Br)C1 (centres undefined) | 4.52 µM (active) | – |
| CC(CNC(=S)[S-])NC(=S)[S-].[Zn+2] (centres undefined) | 9.92 µM (active) | – |
| CC(=O)N[C@@H](CC(=O)O)C(=O)O | – | inactive |
| CC(C)c1nn(C(=O)NC(C)(C)C)c(=O)n1N | – | inactive |
| Cc1[nH]n(C)c(=O)c1C(=O)c1ccc(C(F)(F)F)cc1S(C)(=O)=O | – | inactive |
| CCCCOCCOP(=O)(O)OCCOCCCC | – | inactive |
| F | – | inactive |
| CCCCCC(C)(CC)C(=O)NC (centres undefined) | – | inactive |
| C[C@@H]1CCO[C@H]2Cn3cc(C(=O)NCc4ccc(F)cc4F)c(=O)c(O)c3C(=O)N12 | – | inactive |
| CN(C)CCCn1cc(C2=C(c3c[nH]c4ccccc34)C(=O)NC2=O)c2ccccc21 | 8.39 µM (active) | – |
| CCCCCC=C(C)C(CC)CCO (centres undefined) | – | inactive |
| CCc1ccccc1 | – | inactive |
| C[C@@H]1CC[C@@H](C(C)(C)O)[C@H](O)C1 | – | inactive |
| CC(C)O | – | inactive |

Assay: IUF_NPC2-5_cell_number_120hr: Cell Number Assessment at 120 hours in the Leibniz Research Institute for Environmental Medicine (IUF) Neural Progenitor Cell Migration and Differentiation Assay (NPC2-5) (AID 2284308);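 also: count of Hoechst-stained nuclei in migration zone around plated human neural progenitor spheres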
Procedure, shortened: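 Cell number is taken as all Hoechst-positive nuclei detected in the area into which cells migrate out of the sphere, scored at 120 h and referenced to DMSO solvent control, which was kept at no more than 0.1%.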

| SMILES | outcome | AC50 |
| --- | --- | --- |
| BrC1CC(Br)CC(Br)CC(Br)CC(Br)CC(Br)C1 (centres undefined) | inactive | – |
| CC(CNC(=S)[S-])NC(=S)[S-].[Zn+2] (centres undefined) | – | 50 µM (active) |
| CC(=O)N[C@@H](CC(=O)O)C(=O)O | inactive | – |
| CC(C)c1nn(C(=O)NC(C)(C)C)c(=O)n1N | inactive | – |
| Cc1[nH]n(C)c(=O)c1C(=O)c1ccc(C(F)(F)F)cc1S(C)(=O)=O | inactive | – |
| CCCCOCCOP(=O)(O)OCCOCCCC | inactive | – |
| F | inactive | – |
| CCCCCC(C)(CC)C(=O)NC (centres undefined) | inactive | – |
| C[C@@H]1CCO[C@H]2Cn3cc(C(=O)NCc4ccc(F)cc4F)c(=O)c(O)c3C(=O)N12 | inactive | – |
| CN(C)CCCn1cc(C2=C(c3c[nH]c4ccccc34)C(=O)NC2=O)c2ccccc21 | – | 2.31 µM (active) |
| CCCCCC=C(C)C(CC)CCO (centres undefined) | inactive | – |
| CCc1ccccc1 | inactive | – |
| C[C@@H]1CC[C@@H](C(C)(C)O)[C@H](O)C1 | inactive | – |
| CC(C)O | inactive | – |
| CC(=O)OC/N=[N+](\C)[O-] | inactive | – |

Assay: IUF_NPC2-5_viability_120hr: Viability Assessment at 120 hours in the Leibniz Research Institute for Environmental Medicine (IUF) Neural Progenitor Cell Migration and Differentiation Assay (NPC2-5) (AID 2284312)
Procedure, shortened: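 Human fetal (GW 16-19) neural progenitor spheres of 0.3 mm were plated on poly-D-lysine/laminin in N2 differentiation medium and exposed from day 0 for 120 h, with half-medium refresh at day 3. Viability was read as alamar blue resazurin-to-resorufin fluorescence against DMSO.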

| SMILES | outcome | AC50 |
| --- | --- | --- |
| BrC1CC(Br)CC(Br)CC(Br)CC(Br)CC(Br)C1 (centres undefined) | inactive | – |
| CC(CNC(=S)[S-])NC(=S)[S-].[Zn+2] (centres undefined) | inactive | – |
| CC(=O)N[C@@H](CC(=O)O)C(=O)O | inactive | – |
| CC(C)c1nn(C(=O)NC(C)(C)C)c(=O)n1N | inactive | – |
| Cc1[nH]n(C)c(=O)c1C(=O)c1ccc(C(F)(F)F)cc1S(C)(=O)=O | inactive | – |
| CCCCOCCOP(=O)(O)OCCOCCCC | inactive | – |
| F | inactive | – |
| CCCCCC(C)(CC)C(=O)NC (centres undefined) | inactive | – |
| C[C@@H]1CCO[C@H]2Cn3cc(C(=O)NCc4ccc(F)cc4F)c(=O)c(O)c3C(=O)N12 | inactive | – |
| CN(C)CCCn1cc(C2=C(c3c[nH]c4ccccc34)C(=O)NC2=O)c2ccccc21 | – | 6.01 µM (active) |
| CCCCCC=C(C)C(CC)CCO (centres undefined) | inactive | – |
| CCc1ccccc1 | inactive | – |
| C[C@@H]1CC[C@@H](C(C)(C)O)[C@H](O)C1 | inactive | – |
| CC(C)O | inactive | – |
| CC(=O)OC/N=[N+](\C)[O-] | inactive | – |

Reference: PubChem BioAssay (EPA / NIEHS)
